Screening results from PubChem BioAssay.
GLP-1R agonist = qHTS of GLP-1 Receptor Agonists | HEK293 GLP-1R CRE-luciferase, luminescence, 4-6 h; cells express a hypersensitive GLP-1R form | Potency, µM (series often up to 45.6 µM), most hits filed as activators | AID 624172, 2012 | 380,000 compounds, 0.007% hits
Target sequence (P43220 whole entry, looked up): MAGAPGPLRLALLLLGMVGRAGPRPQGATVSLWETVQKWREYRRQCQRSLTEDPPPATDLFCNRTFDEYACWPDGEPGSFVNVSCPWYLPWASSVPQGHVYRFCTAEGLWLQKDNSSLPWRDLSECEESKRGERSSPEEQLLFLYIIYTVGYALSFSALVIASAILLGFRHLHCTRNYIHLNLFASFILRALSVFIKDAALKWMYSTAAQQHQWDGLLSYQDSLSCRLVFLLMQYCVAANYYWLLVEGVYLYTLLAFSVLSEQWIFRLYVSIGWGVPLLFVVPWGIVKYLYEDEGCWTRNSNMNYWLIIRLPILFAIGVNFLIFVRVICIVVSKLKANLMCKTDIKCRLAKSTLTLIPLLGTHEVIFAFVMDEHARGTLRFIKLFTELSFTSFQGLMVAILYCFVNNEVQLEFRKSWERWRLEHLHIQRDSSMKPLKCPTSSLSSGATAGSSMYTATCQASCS
BRCA1 expr act = qHTS Assay to Identify Small Molecule Activators of BRCA1 Expression; MCF7-BRCA1-FFLuc reporter, luminescence, 48 h; response scale: scaled: vehicle 0%, 10 µM genistein 100%; 380,000 compounds, 1.1% hits; Potency, µM (series often up to 46.1 µM), most hits filed as activators; further: nearly all actives have a fitted effect of over 80% in size
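Using MCF7 cells harboring a BRCA1 firefly luciferase reporter, plated 2 h before compound pinning, the screen measured luminescence after 48 h incubation. Responses were normalized to DMSO and 10 microM genistein, then fitted for concentration-effect.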
GLP1R inv ag = qHTS of GLP-1 Receptor Inverse Agonists (Inhibition Mode); Glucagon-like peptide 1 receptor (Homo sapiens), P43220; HEK293 GLP-1R CRE-luciferase, luminescence, 24 h; GLP-1R form is constitutively active; Potency, µM (doses to about 38.3 µM), actives largely listed as inhibitors; 410,000 compounds, 1.6% hits; further: nearly all actives have a fitted effect of over 55% in size
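GLP-1R inverse agonism mode: basal reporter luminescence in engineered HEK293 cells measured after one day of compound exposure at 37 deg C, with a 12 min room-temperature detection step.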
Integrin act MD = qHTS for Activators of Integrin-Mediated Alleviation for Muscular Dystrophy | alpha7betagal myoblasts, beta-gal FDG fluorescence, 48 h | Potency, µM (series often up to 38.3 µM), most hits filed as activators | AID 624291, 2012 | 350,000 compounds, 0.064% hits; further: nearly all actives have a fitted effect of over 60% in size
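Alpha7betagal+/- myoblasts (passage 13) were plated 16-24 hr, then exposed to compounds (1:260 dilution of DMSO stock) for 48 hours at 37C. After MPER lysis, β-galactosidase reporter activity was read as FDG fluorescence (ex 480/em 540) after 30 minutes.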
GLP1R cytotox = qHTS of GLP-1 Receptor Inverse Agonists: Cytotox Screen. HEK293 cAMP-luciferase reporter cells, luminescence, 24 h. Potency, µM (highest dose often 38.3 µM), most hits filed as inhibitors. 410,000 compounds, 0.13% hits. AID 624418, 2012;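 further: loss of luciferase light is scored as toxicity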
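Seeding density was 200 cells/uL; after overnight-length (12 h) culture, 23 nL compounds went on for 24 h at 37 °C. Readout used a luciferase detection reagent, luminescence taken after 12 min at room temperature.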
Each line names hits and unclear results; the compound was inactive in the other large screens. The list is not random: actives were taken first. Their share in the collection is about 2.7%. The call rests on the fitted dose curve; in most records, active means well fitted curve in the direction sought with a large enough effect; inconclusive means small, poorly fitted or top-dose-only effect, or another doubt; inactive means no such curve, though single readings can be large; an effect the other way counts as inactive or inconclusive.

CCc1nn(CC(=O)NCc2ccco2)c(=O)c2cc3c(OC)cccc3n12	none (no result: GLP-1R agonist, BRCA1 expr act, Integrin act MD)
O=[N+]([O-])c1ccc(-c2nc(-c3cccs3)c(-c3cccs3)[nH]2)cc1	GLP1R inv ag 3.16µM, GLP1R cytotox inconclusive
Cc1noc(C)c1CSCC(=O)Nc1cc(Cl)ccc1N1CCCCC1	GLP1R inv ag 11µM
NNC(=O)c1cccc(S(=O)(=O)Nc2cccc(C(F)(F)F)c2)c1	none
CCc1nnc2c(NCc3ccccc3OC)nc3ccccc3n12	none (no result: GLP-1R agonist, BRCA1 expr act, Integrin act MD)
COC(=O)c1sccc1NC(=O)CSc1ccccc1NS(=O)(=O)c1ccc(Cl)cc1	GLP1R inv ag 10µM
O=C(NC1CCCC1)c1ccccc1OCc1ccccc1	none
CN1CCC(N2CCN(C3CN(CCc4ccccc4)S(=O)(=O)C3)CC2)CC1 (configuration not stated)	none (no result: Integrin act MD)
CCOC(=O)C(=NC1CCS(=O)(=O)C1)NNc1cc(Cl)ccc1Cl (configuration not stated)	GLP1R inv ag inconclusive, GLP1R cytotox inconclusive
COc1cc(-c2nc3cnccn3c2Nc2ccc(C(C)C)cc2)ccc1O	none
CC(=O)NC1=C(Nc2ccc(N(C)C)cc2)C(=O)c2ccccc2C1=O	GLP1R inv ag 3.98µM, GLP1R cytotox inconclusive
O=S(=O)(c1ccc2ccccc2c1)N1CCN(C(=S)Nc2ccc(F)c(Cl)c2)CC1	GLP1R inv ag 4.5µM
O=[N+]([O-])c1cccc(/C=N\N2CCN(Cc3ccccc3Cl)CC2)c1	GLP1R inv ag inconclusive
CC(CNC(=O)c1cnn(-c2ccc(F)cc2)c1-n1cccc1)c1ccccc1 (configuration not stated)	GLP1R inv ag 10µM (no result: Integrin act MD)
COc1nccc(NCc2ccccc2)c1C#N	Integrin act MD 10µM
COc1ccc(CNC(=O)c2sc3nc4n(c(=O)c3c2C)CCCCC4)cc1	none (no result: GLP-1R agonist, BRCA1 expr act, Integrin act MD)
Cc1ccccc1CSc1ncc(Cl)c(C(=O)Nc2nc3ccc(F)cc3s2)n1	none (no result: GLP-1R agonist, Integrin act MD)
N/C(=N\N=C\c1ccc(Br)o1)c1nonc1N	BRCA1 expr act 10µM
O=C(Nc1ccc(C(=O)OCc2cc(=O)n3c4c(sc3n2)CCCC4)cc1)c1cccc(F)c1	none (no result: GLP-1R agonist, BRCA1 expr act, Integrin act MD)
CC(C)(C)NC(=O)NC(=O)CN1CCN(Cc2ccccc2)CC1	Integrin act MD inconclusive
CCCCCCCCN1C(=O)[C@H](CC(=O)NCc2cccs2)C[C@@]2(C(=O)OC)CC(C)(C)CC=C12	GLP1R inv ag 8.91µM (no result: GLP-1R agonist, BRCA1 expr act, Integrin act MD)
CN(C)c1ccc(N=Nc2cccc(F)c2)cc1	BRCA1 expr act 1.58µM, GLP1R cytotox inconclusive
CCOC(=O)C1(CCc2ccccc2)CCN(Cc2nccn2CC)CC1	GLP1R inv ag inconclusive, GLP1R cytotox 8.91µM
CCOC(=O)C1(Cc2ccccc2)CCCN(C(=O)COc2ccccc2OC)C1 (configuration not stated)	BRCA1 expr act 10µM, GLP1R inv ag inconclusive
O=S(=O)(c1cccc(C(F)(F)F)c1)n1c(/C=C/c2ccccc2)nc2ccccc21	none (no result: GLP-1R agonist, BRCA1 expr act, Integrin act MD)
CC1=C(c2ccc(Cl)cc2)S(=O)(=O)NC1=NCCCN1CCN(c2cc(C)ccc2C)CC1	GLP1R inv ag inconclusive (no result: GLP-1R agonist, BRCA1 expr act, Integrin act MD)
O=C1CC(=O)OC(c2ccc([N+](=O)[O-])cc2)O1	GLP1R inv ag inconclusive, GLP1R cytotox 5µM
Cc1ccc(NC(=O)c2c(-c3c(F)cccc3Cl)noc2C)cc1F	GLP1R inv ag 4µM
COc1cc(SC)ccc1C(=O)Nc1ccc(C)cc1C	BRCA1 expr act 7.9µM
CC1CCN(S(=O)(=O)c2ccc3[nH]ccc3c2)CC1	none (no result: GLP-1R agonist, BRCA1 expr act, Integrin act MD)
CSc1ccc(/C=C/C(=O)N2CCCN(C)CC2)cc1	BRCA1 expr act 8.9µM, GLP1R inv ag inconclusive
COc1ccccc1C(=O)NCCC(=O)NC1CCC(C)CC1 (configuration not stated)	BRCA1 expr act 8.9µM
CC1(C)CC(NC2C3CC4CC(C3)CC2C4)CC(C)(C)N1 (configuration not stated)	GLP1R inv ag 3.2µM, GLP1R cytotox inconclusive
CCOC(=O)CSc1nc2ccc(C)cc2cc1C#N	BRCA1 expr act 4µM
COc1ccc(CN2C[C@H](Cc3ccccc3)[C@@H](CC(=O)Nc3ccccc3)C2=O)cc1	GLP1R inv ag 8.91µM
O=C(CSc1cc(Cl)ccc1Cl)NC1CCCc2ccccc21 (configuration not stated)	GLP1R inv ag inconclusive
CC(C)CCNC(=O)c1ccc2c(c1)ncn2C1CCCC1	BRCA1 expr act 7.08µM
O=C(NC1CC1)c1ccc(Cn2c(SCc3ccccc3F)nc3cccnc32)cc1	none (no result: GLP-1R agonist, BRCA1 expr act, Integrin act MD)
CC(C)CN(CCCNC(=O)c1cc(=O)[nH]c2ccc(S(=O)(=O)N3CCCCCC3)cc12)CC(C)C	none (no result: GLP-1R agonist, BRCA1 expr act, Integrin act MD)
O=c1ccccn1CCOc1ccccc1Cl	BRCA1 expr act 13µM
CC1(C)Cc2cccc(C(=O)Nc3ccc(Cl)cc3)c2O1	GLP1R inv ag 11.2µM
COc1cc(-c2cc(OC)c3c(C)oc(C)c3c(=O)c2)ccc1OC(=O)c1ccccc1F	none (no result: GLP-1R agonist, BRCA1 expr act, Integrin act MD)
COc1cccc(CCN2CCC(CNS(=O)(=O)c3cc(-c4cc(C)no4)ccc3OC)CC2)c1	GLP1R inv ag inconclusive, GLP1R cytotox inconclusive
COc1ccccc1/C=C/C(=O)NCCc1ccccn1	BRCA1 expr act 3.16µM
CCc1ccc(NC(=O)CCn2nc(-c3ccccc3OC)c3c(C)cc(C)nc32)cc1	GLP1R inv ag inconclusive (no result: Integrin act MD)
COc1ccc(CN(CCC(c2ccc(F)cc2)C2CCOC(C)(C)C2)C(=O)c2ccco2)cc1 (configuration not stated)	GLP1R inv ag inconclusive, GLP1R cytotox inconclusive
CN(Cc1ccccc1)C(=O)Cn1c(=O)c2cccn2c2ccc(F)cc21	none (no result: GLP-1R agonist, BRCA1 expr act, Integrin act MD)
CC(=O)c1cccc(NC(=O)c2cc(C(C)C)on2)c1	BRCA1 expr act 3.2µM
COc1ccc(-c2cc(C)no2)cc1S(=O)(=O)N1CCN(c2cccc(C)c2)C(C)C1 (configuration not stated)	GLP1R inv ag inconclusive
Cc1ccc2nc(SCC(=O)NC3CCCc4ccccc43)[nH]c2c1 (configuration not stated)	GLP1R inv ag 8.91µM
CCOC(=O)c1oc2nc3c(cc2c1N)CCCC3	BRCA1 expr act inconclusive
Cc1ccnc(NC(=O)c2ccc(Cl)c(S(=O)(=O)N3CCCCC3)c2)c1	GLP1R inv ag inconclusive
CCOC(=O)CCc1c(C)nc2cc(-c3cc(OC)cc(OC)c3)[nH]n2c1=O	none (no result: Integrin act MD)
Cc1ccc(S(=O)(=O)N2[C@@H](c3ccc(C(C)C)cc3)C(C(=O)O)=C[C@H]2C(C)(C)C)cc1	GLP1R inv ag 10µM
N/C(=N\OC(=O)CCC1CCCC1)c1ccccn1	BRCA1 expr act 7.1µM
C[C@H]1CN([C@@H](C)CO)C(=O)Cc2cc(NC(=O)CCC(F)(F)F)ccc2O[C@H]1CN(C)Cc1ccc(C(F)(F)F)cc1	GLP1R inv ag 10µM
